According to PubChem BioAssay (NCI):
The panel holds about 83,000 compounds, 20% with a hit somewhere; the sample as a whole holds those more often.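 96-well plates, one dose, 48 hours. Percent growth reported; active if below 10.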 Unmarked numbers belong to inactive results. Active and inactive are the calls of the source.

What was measured:
Experiment in all cases: NCI-60 one-dose screen, 48 h (100 = growth as untreated, 0 = no growth, -100 = all killed)
Conditions in all cases: 10 µM unless noted
[1] = test system: NCI-H23 lung
[2] = test system: NCI-H226 lung
[3] = test system: NCI-H322M lung
[4] = test system: HOP-62 NSCLC
[5] = test system: NCI-H460 lung
[6] = test system: HOP-92 NSCLC
[7] = test system: NCI-H522 lung
[8] = test system: A549/ATCC NSCLC
[9] = test system: 786-0 renal
[10] = test system: COLO 205 colon

Cc1cc(-c2nc3cc(F)ccc3[se]2)cc(F)c1N
growth [1]: 59.5% | growth [2]: 34.9% | growth [3]: 83.8% | growth [4]: 71.2% | growth [5]: 23.1% | growth [6]: 79.2% | growth [7]: 83.1% | growth [8]: 66.9% | growth [9]: 103% | growth [10]: 52.4%

Clc1cccc(NCOOC2(OOCNc3cccc(Cl)c3)CCCCC2)c1
growth [1]: 43.6% | growth [2]: 94.7% | growth [3]: 73.7% | growth [4]: 49.5% | growth [5]: 77.2% | growth [6]: -46.3% (active) | growth [7]: 14.7% | growth [8]: 3.1% (active) | growth [9]: 10.8% | growth [10]: 96.6%

Nc1ccc2c(c1)oc1ccccc12
growth [1]: 97.3% | growth [2]: 93.1% | growth [3]: 102% | growth [4]: 103% | growth [5]: 111% | growth [6]: 89.4% | growth [7]: 95.9% | growth [8]: 89% | growth [9]: 95.7% | growth [10]: 123%

COC(=O)[C@@]1(C)CC[C@]2(C)CC[C@]3(C)C4=CC(=O)c5c(cc(O)c(O)c5C)[C@]4(C)CC[C@@]3(C)[C@@H]2C1
growth [1]: 46.9% | growth [2]: 51.1% | growth [3]: 70.6% | growth [4]: 71.7% | growth [5]: 31.8% | growth [6]: 49.2% | growth [7]: 38.5% | growth [8]: 38.6% | growth [9]: 78.6% | growth [10]: 71.5%

O=C(NCCN1CC1)C(=O)NCCN1CC1
growth [1]: 90.5% | growth [2]: 87.4% | growth [3]: 102% | growth [4]: 84.5% | growth [5]: 58% | growth [6]: 103% | growth [7]: 62.7% | growth [8]: 75.3% | growth [9]: 98.3% | growth [10]: 88.7%

C/C=C(\C)C(=O)O[C@@H]1C(O)[C@H]2OC(COC(=O)CCC(=O)CCCCCC[C@H](CCCCC)O[C@@H]3OC(C)[C@H](OC(C)=O)C(O)[C@H]3O2)[C@H]1OC(=O)/C=C/c1ccccc1 (stereo not given in full)
growth [1]: 37.1% | growth [2]: 1.09% (active) | growth [3]: 27% | growth [4]: -2.42% (active) | growth [5]: 15.9% | growth [6]: -11.4% (active) | growth [7]: 20.9% | growth [8]: 20.2% | growth [9]: 5.52% (active) | growth [10]: -2.63% (active)

CC[C@]12C=CCN3CC[C@]4(C(=C(C(=O)OC)C1)Nc1cc(OC)c(OC(C)=O)cc14)[C@@H]32
growth [1]: 20.7% | growth [2]: 34.4% | growth [3]: 39% | growth [4]: 20.5% | growth [5]: 8.27% (active) | growth [6]: 4.72% (active) | growth [7]: -1.97% (active) | growth [8]: 16% | growth [9]: 5.06% (active) | growth [10]: -22.8% (active)

COc1cc2c(cc1OCCCn1c(-c3ccccn3)nc3ccccc31)N=C[C@@H]1CCCN1C2=O
growth [1]: 15% | growth [2]: -62% (active) | growth [3]: 25.7% | growth [4]: 18% | growth [5]: -22.7% (active) | growth [6]: -59.6% (active) | growth [7]: -5.46% (active) | growth [8]: 20% | growth [9]: -33.7% (active) | growth [10]: 9.33% (active)

O=C(CCCC1CCCCC1)OCC(Cl)(Cl)Cl
growth [1]: 94.3% | growth [2]: 99% | growth [3]: 104% | growth [4]: 98.7% | growth [5]: 101% | growth [6]: 77.5% | growth [7]: 96.2% | growth [8]: 107% | growth [9]: 102% | growth [10]: 101%

O=[N+]([O-])c1c(Br)sc(Br)c1[N+](=O)[O-]
growth [1]: 37.3% | growth [2]: 87.8% | growth [3]: 84.9% | growth [4]: 75.2% | growth [5]: 75.1% | growth [6]: 43% | growth [7]: -72.9% (active) | growth [8]: 77.3% | growth [9]: -36% (active) | growth [10]: -77.7% (active)

O=[N+]([O-])c1cc(I)cc([N+](=O)[O-])c1
growth [1]: 95.9% | growth [2]: 115% | growth [3]: 111% | growth [4]: 133% | growth [5]: 111% | growth [6]: 131% | growth [7]: 85.5% | growth [8]: 99.5% | growth [9]: 112% | growth [10]: 111%

Nc1cc2nc3ccccc3nc2cc1N
growth [1]: 77.3% | growth [2]: 85.6% | growth [3]: 99.4% | growth [4]: 80.4% | growth [5]: 95.7% | growth [6]: 97.8% | growth [7]: 79.8% | growth [8]: 80.1% | growth [9]: 102% | growth [10]: 106%

Cc1cc(N(CCCl)CCCl)ccc1C=Nc1ccccc1-c1ccccc1
growth [1]: 60.8% | growth [2]: -38.8% (active) | growth [3]: 101% | growth [4]: 54.6% | growth [5]: 16.4% | growth [6]: 84.4% | growth [7]: 99.5% | growth [8]: 59.6% | growth [9]: 52.1% | growth [10]: 86.1%

CC(=O)O[C@@H]1CC[C@]2(C)[C@H]3CC[C@]4(C)C(=O)CC[C@H]4[C@@H]3C[C@@H]3SC(N)=N[C@@]32C1
growth [1]: 79.6% | growth [2]: 83.4% | growth [3]: 89.7% | growth [4]: 70.1% | growth [5]: 38.7% | growth [6]: 78.8% | growth [7]: 8.26% (active) | growth [8]: 47.4% | growth [9]: 58.8% | growth [10]: 48.8%

Clc1ccc2nnnn2n1
growth [1]: 54.4% | growth [2]: 66.6% | growth [3]: 85.2% | growth [4]: 55.7% | growth [5]: 20.7% | growth [6]: -3.54% (active) | growth [7]: 13.2% | growth [8]: 77.3% | growth [9]: 23% | growth [10]: -77.3% (active)

O=Cc1cn(Cc2ccc(Cl)cc2)c2ccccc12
growth [1]: 84.9% | growth [2]: -26.9% (active) | growth [3]: 82.5% | growth [4]: 76.9% | growth [5]: 5.05% (active) | growth [6]: 76.4% | growth [7]: 93.4% | growth [8]: 64.8% | growth [9]: 94.1% | growth [10]: 22%

O=C1NC(=O)C(=Cc2cn(C(=O)c3ccccc3)c3ccccc23)C(=O)N1
growth [1]: 98% | growth [2]: 92.3% | growth [3]: 95.5% | growth [4]: 93.4% | growth [5]: 97.6% | growth [6]: 71.8% | growth [7]: 85.8% | growth [8]: 101% | growth [9]: 101% | growth [10]: 113%

N#CC1C(C#N)C2CCC1C1C2N1c1ccccc1 (stereo not given)
growth [1]: 117% | growth [2]: 101% | growth [3]: 92.3% | growth [4]: 97.4% | growth [5]: 108% | growth [6]: 74.5% | growth [7]: 108% | growth [8]: 126% | growth [9]: 107% | growth [10]: 103%

CN(C)CCCOc1ccc2c(c1)c(C(=O)C(=O)NCCO)cn2Cc1ccccc1
growth [1]: 95.6% | growth [2]: 103% | growth [3]: 105% | growth [4]: 100% | growth [5]: 105% | growth [6]: 92.1% | growth [7]: 99% | growth [8]: 105% | growth [9]: 93.3% | growth [10]: 107%

O=c1[nH]cc(N(CCCl)CCCl)c(=O)[nH]1
growth [1]: 54.2% | growth [2]: 76.5% | growth [3]: 96.6% | growth [4]: 103% | growth [5]: 31.8% | growth [6]: 2.65% (active) | growth [7]: 53.8% | growth [8]: 77.5% | growth [9]: 44.9% | growth [10]: 81%

O=C1NC(=O)C(=Cc2cccn2CCCCCn2c3ccccc3c(=O)c3ccccc32)C(=O)N1
growth [1]: 96.3% | growth [2]: 99.1% | growth [3]: 98.3% | growth [4]: 102% | growth [5]: 108% | growth [6]: 90.4% | growth [7]: 90.5% | growth [8]: 100% | growth [9]: 99% | growth [10]: 114%

CC1=C2[C@@H](CC1)[C@]1(C)O[C@@](C(C)C)(C[C@H]1O)[C@H]2OC(=O)C1CC1c1ccccc1 (stereo not given in full)
growth [1]: 102% | growth [2]: 75.6% | growth [3]: 109% | growth [4]: 81.7% | growth [5]: 102% | growth [6]: 73.3% | growth [7]: 72.7% | growth [8]: 76.5% | growth [9]: 97.9% | growth [10]: 90.5%

ClCCN(CCCl)c1ccc(-n2cnc3c(Cl)ncnc32)cc1
growth [1]: -69% (active) | growth [2]: 97.5% | growth [3]: 58.7% | growth [4]: 87% | growth [5]: 47.8% | growth [6]: -1.92% (active) | growth [7]: -76.9% (active) | growth [8]: 85.2% | growth [9]: 106% | growth [10]: 65.8%

c1ccc(CSC(c2ccccc2)c2ccccc2)cc1
growth [1]: 101% | growth [2]: 111% | growth [3]: 119% | growth [4]: 116% | growth [5]: 105% | growth [6]: 76.2% | growth [7]: 97.6% | growth [8]: 103% | growth [9]: 91.3% | growth [10]: 101%

COc1ccc(C(=O)c2sc3nc4c(cc3c2N)N2CCC4CC2)cc1OC
growth [1]: 92.5% | growth [2]: 65.2% | growth [3]: 107% | growth [4]: 72.9% | growth [5]: 103% | growth [6]: 6.56% (active) | growth [7]: 82.4% | growth [8]: 94.8% | growth [9]: 90.9% | growth [10]: 97.1%

COc1cc([N+](=O)[O-])c2nc(C)ccc2c1[N+](=O)[O-]
growth [1]: 105% | growth [2]: 104% | growth [3]: 139% | growth [4]: 132% | growth [5]: 115% | growth [6]: 96.3% | growth [7]: 87.2% | growth [8]: 107% | growth [9]: 105% | growth [10]: 77.6%
